TSHR agonist – activates the human thyroid stimulating hormone receptor; P16473; HEK293-CNG-TSHR cells (CNG channel as cAMP sensor), membrane potential dye, cAMP; Potency, µM (titrated, usually from 57.1 µM), most hits filed as activators; 0.48% of 73,000 active; active = well fitted activation curve with a large enough effect in the main read-out, with a control signal flat, not every such curve was filed as active; inconclusive = small, poorly fitted or top-dose-only effect, or a change in a side signal; inactive = no such curve, though single readings can be large or run the other way; reference of the percent scale not stated here;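 also: the control signal comes from parental cells without the receptor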
Target sequence (P16473 whole entry, looked up): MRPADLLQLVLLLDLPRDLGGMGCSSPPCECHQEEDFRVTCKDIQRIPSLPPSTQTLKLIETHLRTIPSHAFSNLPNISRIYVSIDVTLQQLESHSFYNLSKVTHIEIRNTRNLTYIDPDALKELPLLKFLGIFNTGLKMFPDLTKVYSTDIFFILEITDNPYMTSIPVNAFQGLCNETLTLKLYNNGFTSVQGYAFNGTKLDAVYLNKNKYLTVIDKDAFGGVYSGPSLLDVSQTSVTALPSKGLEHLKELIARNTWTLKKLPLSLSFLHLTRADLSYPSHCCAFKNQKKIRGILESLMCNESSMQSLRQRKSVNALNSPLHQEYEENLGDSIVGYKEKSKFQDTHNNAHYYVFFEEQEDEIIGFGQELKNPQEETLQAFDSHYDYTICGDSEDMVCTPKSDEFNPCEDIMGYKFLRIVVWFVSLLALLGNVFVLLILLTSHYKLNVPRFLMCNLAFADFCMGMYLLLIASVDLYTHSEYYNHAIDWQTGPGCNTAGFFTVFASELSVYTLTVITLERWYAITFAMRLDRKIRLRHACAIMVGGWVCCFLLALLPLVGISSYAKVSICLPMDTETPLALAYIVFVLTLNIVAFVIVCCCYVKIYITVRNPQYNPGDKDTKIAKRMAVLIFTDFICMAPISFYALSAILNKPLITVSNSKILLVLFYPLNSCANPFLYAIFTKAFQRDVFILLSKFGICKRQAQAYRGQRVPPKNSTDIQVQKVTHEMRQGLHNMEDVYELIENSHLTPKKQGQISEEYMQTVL
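HEK 293 cells stably expressing TSHR and a modified CNG channel, with CNG-only parental cells as counterscreen, were preloaded 60 min at room temperature with membrane potential dye containing 100 uM RO 20-1724. Compound exposure was 30 min, and depolarization was read as fluorescence at 590 nm.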
HEK293 cAMP cs – parental HEK293 cAMP activation (counter-screen). parental HEK293 CNG cAMP sensor, membrane potential fluorescence. Potency, µM (highest dose often 57.1 µM), hits mostly activators. 2.5% of 73,000 active. AID 938; active = well fitted activation curve with a large enough effect; inconclusive = small, poorly fitted or top-dose-only effect; inactive = no such curve, though single readings can be large or run the other way; also: nearly all actives have a fitted effect of over 55% in size
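Parental HEK 293 cells stably expressing a modified CNG channel (no TSHR) report cAMP rise as membrane depolarization. Membrane potential dye with 100 uM RO 20-1724 was loaded for 60 min at room temperature, then compound added for 30 min; fluorescence read at 590 nm.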
Hsp90 Hop PPI – changes Hsp90-Hop TPR2A binding signal, up or down; AlphaScreen TPR2A-His6 binding biotin-Hsp90 C-terminal peptide; Potency, µM (highest dose often 57 µM); 0.44% of 71,000 active; AID 595; active = well fitted curve in either direction with a large enough effect; inconclusive = small, poorly fitted or top-dose-only effect, or another doubt
IkB sig inh – suppresses IkB signaling in ABC-DLBCL reporter cells; ABC-DLBCL IkBa-CBG/CBR dual luciferase ratio, 4 h; response scale: scaled: untreated 0%, proteasome inhibitor 100%; Potency, µM (doses to about 57.1 µM); 0.04% of 110,000 active; AID 445; active = well fitted curve in the direction sought with a large enough effect in the signal ratio, not every such curve was filed as active; inconclusive = small, poorly fitted or top-dose-only effect, or a change in a side signal; the % refers to the signal ratio;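 also: the direction sought is a rising ratio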
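In this assay, an IκBα–CBG68 fusion accumulates when IKK-driven degradation is blocked; native CBR normalizes for cell number. OCI-Ly3 cells were treated 4 h with compound and doxycycline, then green and red light read after Chroma-Glo addition.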
CRE Fsk mod – modulators of forskolin-stimulated CRE signaling in CHO cells; AID 662; Potency, µM (highest dose often 38.2 µM), usual class: activators; CHO CRE-bla reporter (cAMP response element driving beta-lactamase), forskolin EC10, beta-lactamase ratio; 2.5% of 71,000 active; active = well fitted activation curve with a large enough effect in the signal ratio, with a control signal flat, not every such curve was filed as active; inconclusive = small, poorly fitted or top-dose-only effect, or effect the other way, or a change in a side signal; the % refers to the signal ratio
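CHO CRE-bla cells, overnight plating in Opti-MEM with 0.5% dialyzed FBS; cpd titration + EC10 NKH 477, 3 h 37 °C; CCF4 2 h RT; ex 405/em 460 vs 530 ratio → %Activity, AC50.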
Each line names hits and unclear results; the compound was inactive in the other large screens; ! = not active in a repeat. Compounds with a hit are over-represented: about 3.5% of the library has one in this group of screens.

O=C(NC[C@H]1CCCCN1)c1cc(OCC(F)(F)F)ccc1OCC(F)(F)F	TSHR agonist inconclusive, HEK293 cAMP cs 3.98µM!
c1ccc2c(c1)-c1cccc3c1c-2cc1ccccc13	TSHR agonist inconclusive, HEK293 cAMP cs inconclusive, Hsp90 Hop PPI 5.01µM, CRE Fsk mod inconclusive
COC(=O)[C@@H]1C[C@@H]1[C@@H](NP(=O)(c1ccccc1)c1ccccc1)c1ccccc1	TSHR agonist inconclusive, HEK293 cAMP cs 10µM (no result: IkB sig inh)
COc1cc2c(cc1OC)-c1c(OC)c(OC)c(CO)c3c1[C@H](C2)N(C)CC3	CRE Fsk mod inconclusive
Oc1cc(Cl)c(Cl)c(Cl)c1Cl	TSHR agonist inconclusive, HEK293 cAMP cs 39.8µM, IkB sig inh inconclusive, CRE Fsk mod inconclusive
C[C@@H]1Cc2cc3c(cc2C(c2ccc(N)cc2)=NN1)OCO3	none
O=C1OC(=O)c2c(Cl)c(Cl)c(Cl)c(Cl)c21	TSHR agonist inconclusive, HEK293 cAMP cs 39.8µM
CN(c1ccccc1)S(=O)(=O)c1cccc(C(=O)N2CCN(c3ccccn3)CC2)c1	TSHR agonist inconclusive, HEK293 cAMP cs 15.8µM, IkB sig inh inconclusive
Oc1cc(Cl)c(Cl)c(Cl)c1	IkB sig inh inconclusive
COc1ccc(CCNC(=O)c2c(N)n(CCN3CCOCC3)c3nc4ccccc4nc23)cc1	CRE Fsk mod 6.31µM
Nc1c(C(=O)NCCN2CCOCC2)c2nc3ccccc3nc2n1Cc1ccco1	CRE Fsk mod inconclusive
O=c1c(O)c(-c2ccc(O)c(O)c2)oc2cc(O)cc(O)c12	Hsp90 Hop PPI 12.6µM!, IkB sig inh inconclusive, CRE Fsk mod inconclusive
O=c1[nH]c(=O)n(Cc2ccccc2)c(O)c1C=NCCCn1ccnc1	Hsp90 Hop PPI 15.8µM, CRE Fsk mod inconclusive
c1ccc2cc3c(cc2c1)-c1cccc2cccc-3c12	TSHR agonist inconclusive, CRE Fsk mod inconclusive
COC1=C(C)C(=O)c2c(c(COC(N)=O)c3n2C[C@@H]2[C@@H]3N2C)C1=O (some centres not stated)	IkB sig inh 3.16µM, CRE Fsk mod 0.2µM
Cc1noc(C)c1C(=O)N1CCC2(CC1)OCCO2	none
Nc1c(C(=O)NCCc2ccccc2)c2nc3ccccc3nc2n1CCN1CCOCC1	Hsp90 Hop PPI inconclusive, IkB sig inh inconclusive, CRE Fsk mod inconclusive
CC(C)N[C@@H](C)Cc1ccc(I)cc1	none
N[C@H](Cn1cc(I)c(=O)[nH]c1=O)C(=O)O	none
CCOC(=O)c1c(N)n(CCN2CCCCC2)c2nc3ccccc3nc12	none
O=c1cc(-c2ccc(O)c(O)c2)oc2cc(O)cc(O)c12	IkB sig inh inconclusive, CRE Fsk mod inconclusive
CCCN(CCC)[C@@H]1CCc2c(OC)cccc2[C@@H]1C	TSHR agonist inconclusive, HEK293 cAMP cs 31.6µM
O=C(O)c1nn(Cc2ccc(Cl)cc2Cl)c2ccccc12	TSHR agonist inconclusive, HEK293 cAMP cs 39.8µM!
N#CC(C(=O)C12CC3CC(CC(C3)C1)C2)c1nc2ccccc2[nH]1 (configuration not stated)	TSHR agonist inconclusive, HEK293 cAMP cs 3.16µM, CRE Fsk mod inconclusive
OC[C@H]1CCCN2CCCC[C@@H]12	none
COC(=O)[C@H]1C[C@@H]1[C@H](NP(=O)(c1ccccc1)c1ccccc1)c1ccccc1	TSHR agonist inconclusive, HEK293 cAMP cs 0.501µM (no result: IkB sig inh)
CCCCCCCCCc1ccc(O)cc1	Hsp90 Hop PPI inconclusive, CRE Fsk mod 5.01µM
COC1=C[C@H]2[C@@H]3Cc4ccc(OC)c(O)c4[C@@]2(CCN3C)CC1=O	none
N#CC(C#N)=NNc1cccc(Cl)c1	TSHR agonist inconclusive, HEK293 cAMP cs 0.631µM (no result: Hsp90 Hop PPI, IkB sig inh, CRE Fsk mod)
CCCCn1c(N)c(C(=O)NCCN2CCOCC2)c2nc3ccccc3nc21	Hsp90 Hop PPI inconclusive, IkB sig inh inconclusive, CRE Fsk mod 10µM (no result: TSHR agonist)
CNc1ccc2oc(C[C@@H]3O[C@@]4(CC[C@H]3C)O[C@@H]([C@@H](C)C(=O)c3ccc[nH]3)[C@@H](C)C[C@H]4C)nc2c1C(=O)O	IkB sig inh inconclusive, CRE Fsk mod inconclusive
CN1[C@@H]2CC[C@H]1CC(O[C@@H](c1ccccc1)c1ccc(Cl)cc1)C2 (some centres not stated)	TSHR agonist inconclusive, HEK293 cAMP cs 39.8µM, IkB sig inh inconclusive, CRE Fsk mod inconclusive
O=C(O)[C@@H]1C[C@H]1[C@@H](NP(=O)(c1ccccc1)c1ccccc1)c1ccccc1	none (no result: IkB sig inh)
COCCNC(=O)c1c(NC(=O)c2ccco2)n(Cc2ccccc2)c2nc3ccccc3nc12	CRE Fsk mod 2µM
Cc1noc(C)c1C(=O)N1CCC2(CCCN(CC(C)C)C2)CC1	TSHR agonist inconclusive, HEK293 cAMP cs 15.8µM, CRE Fsk mod inconclusive
CSC([N-]/N=C/c1cccc(C)n1)=[S]=[Cu].CS[C@H]([S-])[N-]/N=C/c1cccc(C)n1	Hsp90 Hop PPI 3.16µM, IkB sig inh inconclusive, CRE Fsk mod inconclusive
O=[N+]([O-])c1ccc(O[C@H]2O[C@@H](CO)[C@@H](O)[C@@H](O)[C@@H]2F)c([N+](=O)[O-])c1	none
O=C(CCCN1CCC2(CC1)C(=O)N(CCc1ccc(N=C=S)cc1)CN2c1ccccc1)c1ccc(F)cc1	TSHR agonist inconclusive, HEK293 cAMP cs inconclusive, Hsp90 Hop PPI inconclusive, CRE Fsk mod inconclusive
C/C=C(\C)C(=O)O[C@@H]1C(C)=C2[C@H]([C@@H]1OC(=O)CCCCCCC)[C@@](C)(OC(C)=O)C[C@@H](OC(=O)CCC)[C@@]1(O)[C@H]2OC(=O)[C@]1(C)O	IkB sig inh 3.98µM, CRE Fsk mod inconclusive (no result: TSHR agonist)
CC(C)[C@@]1(NC(=O)[C@@H]2C[C@H]3c4cccc5[nH]cc(c45)C[C@@H]3N(C)C2)O[C@@]2(O)[C@H]3CCCN3C(=O)[C@@H](Cc3ccccc3)N2C1=O	none
c1ccc(/N=C2\N=C(Nc3ccccn3)c3ccccc32)nc1	TSHR agonist 7.94µM, IkB sig inh inconclusive, CRE Fsk mod inconclusive
COC(=O)[C@@H]1C[C@H]1[C@@H](NP(=O)(c1ccccc1)c1ccccc1)c1ccccc1	TSHR agonist inconclusive, HEK293 cAMP cs 12.6µM (no result: IkB sig inh)
CN1[C@@H]2CC[C@H]1CC(OC1c3ccccc3CCc3ccccc31)C2 (some centres not stated)	none
COC(=O)C(c1ccccc1)C1CCCCN1 (configuration not stated)	TSHR agonist inconclusive, HEK293 cAMP cs inconclusive
N#Cc1cc2c(nc1SCC(=O)Nc1ccc(OC(F)(F)F)cc1)C1CCN2CC1	none (no result: TSHR agonist, HEK293 cAMP cs, Hsp90 Hop PPI, CRE Fsk mod)
C[C@@H](Cc1ccc(Cl)cc1Cl)NO	none
O=C1C[C@H]2OCCC=C3CN4CC[C@@]56c7ccccc7N1[C@@H]5[C@H]2[C@H]3C[C@@H]46	none
Oc1c(Cl)c(Cl)cc(Cl)c1Cl	TSHR agonist inconclusive, HEK293 cAMP cs 39.8µM, IkB sig inh inconclusive, CRE Fsk mod inconclusive
N#CC(C#N)=NNc1ccc(OC(F)(F)F)cc1	TSHR agonist inconclusive, HEK293 cAMP cs 0.631µM (no result: Hsp90 Hop PPI, IkB sig inh, CRE Fsk mod)
CNC(=O)[C@H]1C[C@@H]1[C@H](NP(=O)(c1ccccc1)c1ccccc1)c1ccccc1	TSHR agonist inconclusive, HEK293 cAMP cs 15.8µM (no result: IkB sig inh)
